# Results from the supplement of paper PMC10498489.
# The whole screen tested about 2,300 compounds, of which about 330 (14%) showed activity.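 How the source made its calls: active = median modified Z-score above 1.96; inactive = 1.96 or below.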 The list is a sample of the results.
# Test system: HepG2 Srxn1-GFP reporter cells (+30 nM CDDO-Me)
# Experiment: Srxn1-GFP intensity median modified Z-score relative to plate median; higher = stronger NRF2 / oxidative stress reporter activation, active = hit call of the paper
# Conditions: 10 µM; exposure time: 24h
# In short: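 In 96-well plates holding 20,000 HepG2 Srxn1-GFP BAC reporter cells per well, compound at 10 μM and an NRF2 activator at 30 nM were added together for 24 h, with DMSO at ≤0.1%, across three replicate plates. After fixation in formaldehyde and Hoechst staining, confocal images were analysed cell by cell for cytoplasmic GFP, and images containing under 100 cells were excluded. Values are replicate medians of the per-plate modified Z-score of GFP intensity, scaled by 1.4826 × median absolute deviation.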
row,SMILES,Srxn1-GFP intensity median modified Z-score
1,CCOC(=O)C(CCc1ccccc1)NC(C)C(=O)N1C(C(=O)O)CC2CCCCC21 (stereo not given) [euspeclibcmpd732],9.5 (active)
2,CC(=O)O[C@H]1C[C@@H](OC(C)=O)C(C)(C)C2CC(=O)[C@]3(C)C(CC[C@@]4(C)C(C(=O)O)OC(=O)C5OC543)[C@]21C (stereo not given in full) [euspeclibcmpd1389],-0.386 (inactive)
3,CCCCc1oc2ccccc2c1C(=O)c1cc(I)c(OCCN(CC)CC)c(I)c1 [euspeclibcmpd976],-0.752 (inactive)
4,CC(C)=CC1C(CO)C1(C)C (stereo not given) [euspeclibcmpd1789],2.3 (active)
5,C=C[C@@](C)(O)CCC1C(=C)C[C@H](O)C2C(C)(C)CCCC12C (stereo partly drawn) [euspeclibcmpd2065],0.497 (inactive)
6,NCCCS(=O)(=O)O [euspeclibcmpd386],-0.0155 (inactive)
7,Cc1coc2c1C(=O)C(=O)c1c-2ccc2c1CCCC2(C)C [euspeclibcmpd1647],2.22 (active)
8,COC(=O)NN=Cc1c[n+]([O-])c2ccccc2[n+]1[O-] [euspeclibcmpd737],0.066 (inactive)
9,CC(C)(C)CC(C)(C)c1ccc(OCCOCC[N+](C)(C)Cc2ccccc2)cc1 [euspeclibcmpd33],9.81 (active)
10,Cn1cnc([N+](=O)[O-])c1Sc1ncnc2[nH]cnc12 [euspeclibcmpd29],2.86 (active)
11,CCCC1O[C@@H]2CC3C4CC=C5CC(=O)C=CC5(C)C4[C@@H](O)CC3(C)[C@]2(C(=O)CO)O1 (stereo not given in full) [euspeclibcmpd352],-0.649 (inactive)
12,CO[C@H]1C[C@H](O[C@@H]2C(C)C(=O)O[C@H](C)[C@H](C)[C@H](OC(C)=O)C(C)C(=O)[C@@]3(CO3)C[C@H](C)[C@H](OC3O[C@H](C)C[C@H](N(C)C)[C@H]3OC(C)=O)[C@H]2C)O[C@@H](C)[C@@H]1OC(C)=O (stereo not given in full) [euspeclibcmpd623],-0.159 (inactive)
13,COc1ccc2oc(-c3ccccc3)c(OC)c(=O)c2c1 [euspeclibcmpd1782],1.28 (inactive)
14,O=C(O)c1cc(O)c(O)c(O)c1 [euspeclibcmpd1010],-0.0488 (inactive)
15,CN(C)C(N)=NC(=N)N [euspeclibcmpd874],-0.199 (inactive)
16,COc1ccc2c(c1)OCC(Cc1ccc(OC)c(OC(C)=O)c1)C2=O (stereo not given) [euspeclibcmpd1962],1.39 (inactive)
17,CCc1cccc2c(C(=O)COC(=O)c3c4c(nc5ccccc35)CCC(C(C)(C)C)C4)c[nH]c12 (stereo not given),1.73 (inactive)
18,CC1CCC2(C(=O)O)CCC3(C)C(=CCC4C5(C)CC(O)C(O)C(C)(CO)C5CCC43C)C2C1C (stereo not drawn) [euspeclibcmpd1959],-0.237 (inactive)
19,CCn1c2cc(=N)ccc-2c2ccc(N)cc2c1-c1ccccc1 [euspeclibcmpd1148],4.33 (active)
20,CCCCCN(C)CCC(O)(P(=O)(O)O)P(=O)(O)O [euspeclibcmpd2308],-0.118 (inactive)
21,S=c1[nH]cnc2[nH]cnc12 [euspeclibcmpd183],59.5 (active)
22,CN1CCN2c3ccccc3Cc3ccccc3C2C1 (stereo not drawn) [euspeclibcmpd961],0.112 (inactive)
23,CCOc1ccc(C(=O)c2ccc(O)c(O)c2O)cc1 [euspeclibcmpd1369],0.486 (inactive)
24,CC(=O)c1c(O)c(C)c(O)c2c1OC1=CC(=O)C(C(C)=O)C(=O)C12C (stereo not drawn) [euspeclibcmpd1449],12.3 (active)
25,O=C1c2cccc(O)c2C(=O)c2c(O)cccc21 [euspeclibcmpd3],19.4 (active)
26,C=C(C)[C@@H]1CC[C@]2(C)CC[C@]3(C)[C@@H](CCC4[C@@]5(C)CC[C@H](O)C(C)(C)C5CC[C@]43C)C12 (stereo partly drawn) [euspeclibcmpd1455],-0.31 (inactive)
27,N=c1[nH]c(=O)c2ncn(CCC(CO)CO)c2[nH]1 [euspeclibcmpd464],0.273 (inactive)
28,COc1ccc(C)cc1CN1CCN(C(c2ccc(F)cc2)c2ccc(F)cc2)CC1,1.38 (inactive)

row,SMILES,Srxn1-GFP intensity median modified Z-score
1,CC=C(C1=CC(=O)C(OC)=CC1=O)c1ccc(O)cc1 [euspeclibcmpd1636],0.385 (inactive)
2,C[C@]12CCC3c4ccc(O)cc4CCC3C1CC[C@@H]2OC(=O)CCC1CCCC1 (stereo partly drawn) [euspeclibcmpd116],-0.256 (inactive)
3,CC1(C)SC2C(NC(=O)C(C(=O)O)c3ccccc3)C(=O)N2C1C(=O)O (stereo not given) [euspeclibcmpd2333],0.114 (inactive)
4,CC(=O)O[C@H]1CCC2(C)C3=C(CCC2C1(C)C)[C@]1(C)CCC(C(C)CCC=C(C)C)[C@@]1(C)CC3 (stereo not given in full) [euspeclibcmpd2332],-0.0515 (inactive)
5,O=C(O)C(O)[C@H](O)[C@H](O)[C@H](O)[C@H](O)CO (stereo not given in full) [euspeclibcmpd2445],-0.00236 (inactive)
6,C/C(=C(/CCOP(=O)(O)O)SC(=O)c1ccccc1)N(C=O)Cc1c[nH]c(C)nc1=N [euspeclibcmpd1052],1.09 (inactive)
7,CCCN(Cc1nnc(-c2cccs2)o1)C(=O)CSc1nnc(-c2cccs2)n1C1CC1,0.54 (inactive)
8,CC1(C)C2CC[C@]3(C)C(C(=O)C=C4C5C[C@@](C)(C(=O)O)CC[C@]5(C)CC[C@]43C)[C@@]2(C)CC[C@@H]1O (stereo not given in full) [euspeclibcmpd1147],-1.35 (inactive)
9,NC[C@H]1O[C@H](O[C@H]2C(O[C@@H]3O[C@H](CO)[C@@H](O)[C@H]3O)[C@@H](O)[C@H](N)C[C@@H]2N)[C@H](N)[C@@H](O)[C@@H]1O (stereo not given in full) [euspeclibcmpd1069],-0.384 (inactive)
10,C[C@H]1[C@H]2CCC3C4CC=C5C[C@@H](N(C)C)CC[C@]5(C)C4CC[C@@]32CN1C (stereo not given in full) [euspeclibcmpd1801],-0.317 (inactive)
11,C=C(NC(=O)C(C)=NC(=O)c1csc(C2=NC3c4csc(n4)C4NC(=O)c5csc(n5)C(C(C)(O)C(C)O)NC(=O)C5CSC(=N5)C(=CC)NC(=O)C(C(C)O)NC(=O)c5csc(n5)C3(CC2)NC(=O)C(C)NC(=O)/C(C)=N/C(=O)C(C)NC(=O)C(C(C)CC)NC2C=Cc3c(C(C)O)cc(nc3C2O)C(=O)OC4C)n1)C(N)=O (stereo not given) [euspeclibcmpd703],19.1 (active)
12,Nc1ccc(S(=O)(=O)N=c2[nH]ccs2)cc1 [euspeclibcmpd281],-0.259 (inactive)
13,CCC[C@@H]1C[C@@H](C(=O)N[C@@H]([C@H]2O[C@H](SC)[C@H](O)[C@@H](O)[C@H]2O)[C@@H](C)O)N(C)C1,1.1 (inactive)
14,CN[C@@H]1C(OC2[C@H](O[C@H]3[C@H](O)[C@@H](O)[C@H](N=C(N)N)[C@@H](O)[C@@H]3N=C(N)N)OC(C)[C@]2(O)CO)OC(CO)C(O)C1O (stereo not given in full) [euspeclibcmpd500],0.194 (inactive)
15,N=c1ccn(C2CSC(CO)O2)c(=O)[nH]1 (stereo not given) [euspeclibcmpd613],-0.762 (inactive)
16,CON=C(C(=O)NC1C(=O)N2C(C(=O)O)=C(CSc3nnnn3C)CSC12)c1csc(=N)[nH]1 (stereo not drawn) [euspeclibcmpd505],-0.115 (inactive)
17,COC(=O)N=c1[nH]c2ccc(Sc3ccccc3)cc2[nH]1 [euspeclibcmpd371],2.82 (active)
18,CCCCCN=C(N)NN=Cc1c[nH]c2ccc(OC)cc12 [euspeclibcmpd723],-0.285 (inactive)
19,O=C(N[C@@H](CO)[C@H](O)c1ccc([N+](=O)[O-])cc1)C(Cl)Cl [euspeclibcmpd53],-0.347 (inactive)
20,COc1ccc(-c2coc3cc(O)ccc3c2=O)c(O)c1O [euspeclibcmpd1422],-0.526 (inactive)
21,CCC(C)CCCCC(=O)NC(CCN)C(=O)NC(C(=O)NC(CCN)C(=O)NC1CCNC(=O)C(C(C)O)NC(=O)C(CCN)NC(=O)C(CCN)NC(=O)C(CC(C)C)NC(=O)C(Cc2ccccc2)NC(=O)C(CCN)NC1=O)C(C)O (stereo not given) [euspeclibcmpd239],0.328 (inactive)
22,CCCc1nc(C)c2c(=O)[nH]c(-c3cc(S(=O)(=O)N4CCN(CC)CC4)ccc3OCC)nn12 [euspeclibcmpd760],-0.393 (inactive)
23,S=c1ccss1 [euspeclibcmpd2055],7.86 (active)
24,O=C(NC(Cc1cc(=O)[nH]c2ccccc12)C(=O)O)c1ccc(Cl)cc1 (stereo not drawn) [euspeclibcmpd1178],0.0863 (inactive)
25,CC(=O)/N=c1\sc(S(N)(=O)=O)nn1C [euspeclibcmpd555],0.456 (inactive)
26,COCCCCC(=NOCCN)c1ccc(C(F)(F)F)cc1 [euspeclibcmpd828],-0.302 (inactive)
27,CC(C)CCOc1ccc2[nH]c(-c3cc(NCCc4cn5c(n4)SCC5)ccn3)cc2c1,0.892 (inactive)
